From paper PMC4552634, “A New Set of Chemical Starting Points with Plasmodium falciparum Transmission-Blocking Potential for Antimalarial Drug Discovery” (PLoS ONE, 2015)
The whole screen tested about 13,000 compounds, of which about 3,200 (25%) showed an effect of 50% or more. The list shows a part of the results.

test system: P. falciparum stage V gametocytes; set-up: BacTiter-Glo ATP luminescence viability of purified stage V gametocytes in 384-well plates, per cent inhibition versus DMSO; settings: 48 h, 5 µM; inhibitor

Compound	% Inhibition [%]
Cc1[nH]c2ccc(NS(C)(=O)=O)cc2c1C1CCN(CCC2CCN(C(=O)/C=C/c3ccc(Cl)c(Cl)c3)CC2)CC1 [TCMDC-140126]	-29.87
CSc1ccc(CN2CCC(NC(=O)c3ccc(-c4cccc(Cl)c4)s3)CC2)cc1 [TCMDC-134341]	12.93
FC(F)(F)c1cc(C(F)(F)F)c2cc(CNCCCNc3nc4ccccc4[nH]3)[nH]c2c1 [TCMDC-139965]	-11.18
COc1cccc(C(=O)Nc2ccc(Nc3nc(C)cc(N(C)C)n3)cc2)c1 [TCMDC-124720]	-4.624
COc1ccc(Nc2nc(NN=Cc3cc(Cl)ccc3O)nc(Nc3ccccc3)n2)cc1 [TCMDC-124115]	59.23
CCOc1ccc2nc(C)cc(NN=Cc3cccc([N+](=O)[O-])c3)c2c1 [TCMDC-142049]	64.63
COc1ccccc1N1CCN(Cc2cc(C(C)C)c(C)cc2O)CC1 [TCMDC-124541]	-1.392
Cc1cccc2[nH]c(-c3cccc(-c4cccc(NC(=O)c5ccoc5)c4)c3)nc12 [TCMDC-136846]	20.35
COc1ccc(NC(=O)c2ccc(-c3cccc(OCc4ccccc4)c3)cc2)cc1N1CCN(C)CC1 [TCMDC-138991]	-59.54
O=[N+]([O-])c1cccc(C(Nc2ccccn2)c2ccc3cccnc3c2O)c1 (centres unmarked) [TCMDC-125725]	107
COc1ccc2oc(=O)c(C#N)c(O)c2c1 [TCMDC-131398]	-8.165
O=C(NCc1cc2c(cc1Cl)OCO2)c1ccc(CNC2CCN(Cc3ccccc3)CC2)cc1 [TCMDC-140786]	7.44
Cc1[nH]c(C)c(-c2ccc(-c3cccc(C(F)(F)F)c3)nc2)c(=O)c1Br [TCMDC-135911]	22.21
CN1CCN(S(=O)(=O)c2ccc3nccc(Nc4ccc(Oc5ccccc5)cc4)c3c2)CC1 [TCMDC-138691]	-22.54
CN(C)CCOc1ccc(-c2cc(-c3ccc(Cl)c(O)c3)c(-c3ccnc(N)n3)o2)cc1 [TCMDC-141332]	28.72
OC(CNC1CCCCC1)Cn1c2ccc(Br)cc2c2cc(Br)ccc21 (centres unmarked) [TCMDC-124059]	90.2
COc1cc(NC(=O)C(c2ccc(Cl)cc2)C(C)C)cc(OC)c1 (centres unmarked) [TCMDC-124823]	74.52
CCOc1cc(C)ccc1N1CCN(CCCCNC(=O)c2ccc(NC(=O)c3ccc(Cl)cc3)cc2)CC1 [TCMDC-138523]	2.314
NCC1CCCN1Cc1cccc(-c2ccc(-c3nc4cc(C(F)(F)F)ccc4[nH]3)s2)c1.O=C(O)C(F)(F)F (stereo not drawn) [TCMDC-132992]	36.35
Cc1ccc(-c2cc(C(=O)Nc3ccc(S(=O)(=O)N4CCCCC4)cc3)[nH]n2)c(O)c1 [TCMDC-124305]	-41.04
O=C(c1cccc(Cl)c1)N1CCN(c2ccc([N+](=O)[O-])c(NC3CC3)c2)CC1 [TCMDC-125827]	67.12
Cn1nc(-c2cccc(CN[C@@H]3CCc4ccc(O)cc43)c2)c2cnc(NC3CCCC3)nc21 [TCMDC-135032]	-0.5073

Compound	% Inhibition [%]
O=C(Nc1cccnc1)c1ccc(-c2cc3ccncc3cc2OC2CCNCC2)s1 [TCMDC-134228]	62.63
CN(C(=O)c1snnc1-c1ccccc1)C1CCN(CCCCCNC(=O)/C=C/c2ccc(Cl)c(Cl)c2)CC1 [TCMDC-139993]	-14.58
Fc1ccc2nc(-c3ccc(-c4cccc(CN5CCN(c6ccncc6)CC5)c4)cc3)[nH]c2c1 [TCMDC-133822]	-6.554
Nc1nc(N)c2c(ccc3nn(S(=O)(=O)N4CCCC4)cc32)n1 [TCMDC-137854]	1.328
Cc1noc(C)c1-c1cccc(CNCc2cccc(-c3cccc(-c4nc5cc(F)ccc5[nH]4)c3)c2)c1.O=C(O)C(F)(F)F [TCMDC-133064]	-20.89
COc1ccc(CN2CCC(N3CC(c4ccccc4)(c4ccccc4)OCC3=O)C2)c(O)c1 (stereo not drawn) [TCMDC-136339]	-23.12
Cc1cc(NCCc2ccccc2)nc(/N=C(\N)Nc2ccc(Cl)cc2)n1 [TCMDC-131843]	52.3
Cc1ccc(-n2cc(CNCCc3ncc(C)[nH]3)c(-c3ccc(F)cc3)n2)cc1 [TCMDC-124685]	44.13
CC(C)(C)CN1C(=O)C(c2ccccc2)(c2ccccc2)N=C1N [TCMDC-136760]	24.92
CCOC(=O)c1[nH]c(-c2cccc(F)c2)nc1N [TCMDC-131794]	-46.62
Cn1ccnc1-c1nc2ccccn2c1NCC(=O)Nc1ccccc1N1CCCCC1 [TCMDC-133801]	-70.89
COc1ccc(NC(=O)Nc2ccc(Nc3nc(C)cc(N4CCCC4)n3)cc2)cc1 [TCMDC-124958]	27.34
Cc1cc(C(=O)Nc2nc(-c3ccccn3)nc3ccsc23)no1 [TCMDC-135243]	58.63
CC(=O)Nc1ncc(C(=O)Nc2cccc(-c3cccc(-c4nc5ccccc5[nH]4)c3)c2)s1 [TCMDC-136911]	11.96
CCOC(=O)C1=C(C)NC(C)=C(C(=O)OCC)C1(C(=O)OCc1ccccc1)c1cccc(C(F)(F)F)c1 [TCMDC-132060]	-16.58
CCn1cc(C(=O)O)c(=O)c2cc(F)c(N3CCN(S(=O)(=O)c4ccc(N)cc4)CC3)cc21 [TCMDC-125809]	2.438
Cc1sc(CNCCCNc2cc(=O)c3ccccc3[nH]2)c(I)c1C [TCMDC-140907]	-22.52
O=C(NCCCCCN1CCC(c2c[nH]c3ccccc23)CC1)Nc1ccc(Cl)cc1Cl [TCMDC-139166]	-62.24
Cc1ccc2nc(NC#N)[nH]c2c1 [TCMDC-131394]	6.156
COc1cc(Cc2cnc(N)nc2N)ccc1OCc1ccc(NC(C)=O)cc1 [TCMDC-138675]	89.66
COc1cccc(-c2ccc3c(-c4ccc(F)cc4)cnc(N)c3c2)c1 [TCMDC-134514]	40.73
CCCCOC(=O)C1=C(C)NC2=C(C(=O)CCC2)C1c1ccc(OC)c(Br)c1 (centres unmarked) [TCMDC-124210]	-70.69

Compound	% Inhibition [%]
COc1ccc(Br)cc1/C=C/C(=O)Nc1ccc2c(c1)CCCN(C)C2 [TCMDC-133717]	27.94
CC12CC3CC(C)(C1)CC(Nc1nc(N4CCOCC4)nc4ccccc14)(C3)C2 [TCMDC-123862]	-97.33
Cc1cc(N[C@@H](Cc2ccccc2)C(=O)Nc2ccccc2)nc(NCCc2ccccn2)n1 [TCMDC-134749]	53.15
CCCCCCN1CCCN(Cc2ccc(C(=O)Nc3ccc(CCC)cc3)cc2)CC1 [TCMDC-136424]	9.552
CC1CCc2c(C(=O)Nc3c(F)cc(F)cc3Br)csc2C1 (stereo not drawn) [TCMDC-125219]	6.238
CCc1cn2c3c(cc(C(=O)N[C@@H](Cc4ccccc4)[C@H](O)CNC4CCOCC4)cc13)N(C(C)C)S(=O)(=O)CC2 [TCMDC-135506]	37.66
Cc1ccc(NC(=O)Nc2ccc(Cn3ncc(N4CCCNCC4)c(Cl)c3=O)cc2)cc1 [TCMDC-133332]	5.468
C1=C(c2c[nH]c3ccccc23)CCN(Cc2ccccc2)C1 [TCMDC-123457]	-71.35
NC(N)=NN=Cc1cc2ccccc2c2ccccc12 [TCMDC-137671]	48.28
COc1ccc(C(=O)CCC(=O)N(Cc2ccc(-c3ccc(CNCCc4ccc(S(C)(=O)=O)cc4)cn3)cc2)Cc2ccc3c(c2)OCO3)cc1F [TCMDC-141514]	67.48
O=C(NC1CCN(c2ccnc(Nc3ccc(F)cc3)n2)C1)c1cc2ccccc2s1 (stereo not drawn) [TCMDC-133599]	10.95
CCCCc1cc(=O)oc2cc(C)cc(OCc3ccccc3F)c12 [TCMDC-125642]	42.72
COc1cc(OC)nc(C(Sc2ccc(NC(=O)c3cccs3)cc2)c2ccccc2)n1 (centres unmarked) [TCMDC-124257]	44.54
COc1ccc(C2C(C(=O)OC3CCCCC3)=C(C)NC3=C2C(=O)CCC3)cc1Br (centres unmarked) [TCMDC-125070]	-15.5
Oc1ccc(CCNCCCCCCNCCc2ccc(-c3ccccc3)cc2)cc1O [TCMDC-131268]	113.1
Cc1occc1C(=O)Nc1nc(-c2ccccn2)nc2ccsc12 [TCMDC-135244]	130.5
CC(C)(C)NCc1cc(Nc2ccnc3cc(Cl)ccc23)ccc1F [TCMDC-135909]	-17.74
COc1ccc2nccc([C@@H](O)CN3CCC(NC(=O)C(c4cc5ccccc5o4)N4CCN(c5ccccc5)CC4)CC3)c2c1 (some centres unmarked) [TCMDC-140989]	28.59
CS(=O)(=O)c1ccc(CCNCc2ccc(-c3ccc(CN(C(=O)C4CC(=O)c5ccccc54)C4Cc5ccccc5C4)cc3)nc2)cc1 (stereo not drawn) [TCMDC-141509]	97.27
Cc1cc(O)cc2c(C3CCN(CC4CCN(C(=O)/C=C/c5ccc(Cl)c(Cl)c5)CC4)CC3)c[nH]c12 [TCMDC-140065]	-70.17
CCN1CCCC(Nc2ccnc3cc4ccccc4cc23)C1 (centres unmarked) [TCMDC-123499]	94.14
